# Assay results published in ChEMBL document CHEMBL3988442, “University of Dundee, Small-Polar-MMV Screening Library” (2021).
# The whole screen tested about 48,000 compounds, of which about 13,000 (27%) showed an effect of 50% or more. The list shows a part of the results.
# Tested on: Wolbachia pipientis
# Experiment: Anti-Wolbachia Cell-Based Screen
# Assay type: functional
# Design: scale not given: in the data most compounds retested in dose-response had high values
# Conditions: 5 µM
row,SMILES,Percent Effect
1,CC(C)Nc1nc(N2CCCC2)nc2c1CN(C)CC2,109%
2,COC(=O)c1ccc(NC2CCN(CC(F)(F)F)C2=O)cc1C (stereo not drawn),4.628%
3,Cn1nc(C2CCNCC2)c2c(C(=O)NC3CC3)cc(C3CC3)nc21,128.7%
4,Cc1cccc(OCCNC(=O)C(C)S(=O)(=O)c2ccccn2)c1 (stereo not drawn),5.338%
5,N[C@H]1CN(C(=O)c2ccc(Cl)cc2O)C[C@@H]1C1CC1,-2.238%
6,CCC(C)(C)NC(=O)c1scnc1Cl,6.107%
7,COCCn1c2c(ccc1=O)CC(N)CC2 (stereo not drawn),-4.933%
8,Cc1cnn(C2CCCN(C(=O)c3ccc(C(N)=O)cn3)C2)c1 (stereo not drawn),85.91%
9,CN1C(=O)C(c2ccccc2)CC12CCN(CCN1CCCC1=O)CC2 (stereo not drawn),-2.19%
10,COCC(=O)N1CCC2(CC1)CNc1ccc(F)cc12.O=C(O)C(F)(F)F,7.249%
11,CC(C)(C)n1cc(C(=O)N2CCN(Cc3ccsc3)CC2)cn1,2.604%
12,CC(C)Cc1cc(C(=O)NCC(O)CN2CCCCCC2)on1 (stereo not drawn),-21.74%
13,CCc1cc(O)nc(C2CCCN2C(=O)c2cccnc2)n1 (stereo not drawn),-9.162%
14,CCC(C)N(Cc1cccnc1)Cc1ccccc1Cn1cccn1 (stereo not drawn),1.099%
15,CCOc1ccc(S(=O)(=O)NCc2cccnc2N(C)C)cc1,-21.99%
16,CC(C)c1noc(CCC(=O)NCC(c2ccco2)N2CCCC2)n1 (stereo not drawn),-11.99%
17,CSc1nnc(CC2CCN(C(=O)Cc3ccncc3)CC2)n1C,-0.6807%

row,SMILES,Percent Effect
1,COC(=O)c1cccn1C1CCN(C(=O)c2cc(F)ccc2C)CC1,95.76%
2,Cn1ccnc1CN1C[C@@H](CN2CCCCC2)[C@@H](CO)C1,-0.1943%
3,Cl.Cl.OC(CN1CCN(Cc2ccc(F)c(F)c2)CC1)C1CC1 (stereo not drawn),-1.298%
4,CN(C)C(=O)CN1CCO[C@H]2CN(Cc3cccc(F)c3)C[C@H]21,99.44%
5,Cc1nn(CCC#N)c(C)c1CCC(=O)N(C)C.Cl,11.54%
6,COC1CCN(C(=O)Cn2cccc(C(F)(F)F)c2=O)C1 (stereo not drawn),-0.2293%
7,Cn1c(CN2CCCC2)nnc1C1CCCN(C(=O)N2CCOCC2)C1 (stereo not drawn),-16.59%
8,CCc1cc(N2CCC(n3cc(C(=O)NCC(C)C)nn3)CC2)ncn1,-7.159%
9,CC(C)CC(=O)N1CCC2(CC1)OC(C(N)=O)Cn1ccnc12.O=C(O)C(F)(F)F (stereo not drawn),113.8%
10,CN(Cc1nc2ccccc2[nH]1)C(=O)C(C)(C)n1cc(Cl)cn1,2.79%
11,CCC[C@@H]1CN(Cc2c[nH]c(CC3CCCC3)n2)C[C@H]1C(=O)O,-10.74%
12,CCS(=O)(=O)N1CCc2ccc(NC(=O)Nc3ccccc3)cc21,185.4%
13,O=C(O)c1ccccc1-c1ccc(CN2CC(O)C2)cc1,128.6%
14,CCCc1noc(C(C)S(=O)(=O)Cc2nc(C3CC3)no2)n1 (stereo not drawn),-3.55%
15,CC(=O)N1CCC(Oc2ccc(Cl)cc2C(=O)N2CCCO2)CC1,5.175%
16,O=C(NCCc1ccccc1)N1CC[C@@H]2CNS(=O)(=O)[C@@H]2CC1,-17.14%
